In PubChem BioAssay (Tox21):
Several values for one entry are separate records, joined by “and”; a condition that tells them apart may be missing. Equal entries are not always repeated. Records with an inconclusive call do not appear. Where a call stands in place of a potency, no number is given. Some structures have more than one record in an assay (separate samples or runs), and their calls can disagree. Activity calls are given as the source filed them. Calls come from the whole dose curve; as a rule, active = well fitted cell-killing curve with a large enough effect in the repeat runs; inconclusive = weak or mixed curves, or effect the other way; inactive = flat fitted curve, though single readings scatter.

Assay: qHTS assay to identify small molecule agonists of the sonic hedgehog signaling (Shh) pathway - cell viability counter screen (AID 1259366); note: nearly all actives have a fitted effect of over 50% in size
Details: NIH/3T3 Gli1-Luc viability, CellTiter-Fluor, 24 h; series mostly up to 92.4 µM; viability change, negative = cytotoxic: at the top concentration
From the text: National Center for Advancing Translational Sciences [NCATS]
NIH Chemical Genomics Center [NCGC]
U.S. Environmental Protection Agency [EPA]
National Institutes of Environmental Health Sciences [NIEHS]
National Toxicology Program [NTP]
U.S. Food and Drug Administration [FDA]
The sonic hedgehog (Shh) pathway is essential for normal embryonic development. Dysregulation of the Shh pathway can cause severe developmental defects in organs. Therefore chemicals that interfere with the pathway are potential developmental toxicants. A cell line designated 3T3Gli1-Luc (DMB/OARSA/CFSAN/FDA, Laurel, MD), a NIH/3T3 derived clone containing stably integrated Gli1-Luc reporter is used to detect chemical interference of the Shh pathway, by changes in the expression of the firefly Luc gene under the control of the Gli1 transcriptional response element. This cell line was used to screen Tox21 libraries for identifying and prioritizing the potential developmental toxicants that interfere Shh pathway. The cytotoxicity of the compounds was tested in parallel by measuring the cell viability using CellTiter-Fluor assay system (Promega, Madison, WI) in the same wells.
Tox21 Assay Protocol Summary:
3T3 Gli1-Luc cells were dispensed at 2,000 per well in 5uL of culture medium into white solid bottom 1536-well plates (Greiner Bio-One, Monroe, NC) using a Multidrop Combi (Thermo Scientific, Waltham, MA) dispenser. The assay plates were incubated at 37 C and 5% CO2 for 4hr, and then 23nL of compounds dissolved in DMSO and positive control were transferred using a Pintool station (Wako, San Diego, CA). The assay plates were incubated at 37C and 5% CO2 for 24hr. For viability read, after 23hr of compound treatment, 1uL of CellTiter-Fluor reagent (Promega Corporation, Madison, WI) was added to each well of the assay plates using Flying Reagent Dispenser (FRD, Aurora Discovery, San Diego, CA) and incubated the assay plates at 37C for 1hr. The fluorescence signal was quantified using a ViewLux plate reader (Perkin Elmer, Shelton, CT).
Potency is the fitted concentration of half-maximal effect.

SMILES | Potency | viability change, negative = cytotoxic
O=c1c(-c2ccc(O)cc2)coc2cc(O)ccc12 | inactive | –
CC(C)NCC(O)COc1cccc2ccccc12 (stereo not given) | – | -19.1% (inactive)
COCC(C)O (stereo not given) | inactive | –
OCC1CCCO1 (stereo not given) | inactive | –
Nc1cc(-c2ccncc2)c[nH]c1=O | inactive | –
c1ccc2ccccc2c1 | inactive | –
C=CC(=O)OCCCCCCCC(C)C | inactive | –
CC(C)(C)C(=O)C1C(=O)c2ccccc2C1=O | – | 2.48% (inactive)
CC1Cc2ccccc2N1NC(=O)c1ccc(Cl)c(S(N)(=O)=O)c1 (stereo not given) | inactive | –
NS(=O)(=O)c1cc2c(cc1Cl)NC=NS2(=O)=O | inactive | –
Oc1c(Cl)cc(Cl)c(Cl)c1Cl | inactive | –
CC1CC(OC(=O)c2ccccc2O)CC(C)(C)C1 (stereo not given) | inactive | –
CC(C)(N=C=O)c1cccc(C(C)(C)N=C=O)c1 | – | -1.96% (inactive)
c1ccc2[nH]cnc2c1 | inactive | –
CCCCCCCCCCCCN | 27.3 µM (active) and inactive | –
COC(=O)c1ccc(C(=O)OC)cc1 | 6.95 µM (active) and inactive | –
C=C(C)C(=O)OCCC[Si](OC)(OC)OC | inactive | –
C=C(C)C(=O)OCC(CC)(COC(=O)C(=C)C)COC(=O)C(=C)C | inactive | –
CC(C)Cc1ccccc1 | inactive | –
CCC(=O)O | inactive | –

SMILES | Potency | viability change, negative = cytotoxic
CC(=O)[C@@]1(O)CC[C@H]2[C@@H]3CCC4=CC(=O)CC[C@]4(C)[C@H]3CC[C@@]21C | inactive | –
CCOC(=O)/C=C\C(=O)OCC | inactive | –
CCCCCCOC(C)=O | inactive | –
CN(C)c1cccc(O)c1 | inactive | –
CN(CCOc1ccc(CC2SC(=O)NC2=O)cc1)c1ccccn1 (stereo not given) | inactive | –
C[C@@H](O)[C@H]1C(=O)N2C(C(=O)O)=C(S[C@@H]3CN[C@H](C(=O)N(C)C)C3)[C@H](C)[C@H]12 | inactive | –
CNC[C@H](O)[C@@H](O)[C@H](O)[C@H](O)CO | inactive | –
Cc1cc(O)c2c(c1)C(=O)c1cc(O)cc(O)c1C2=O | – | -8.25% [at 42.5 µM] (inactive)
O=C(O)c1ccc([N+](=O)[O-])cc1 | – | 0.841% (inactive)
CCOC(=O)C1OC1c1ccccc1 (stereo not given) | inactive | –
O=[N+]([O-])c1cccc(Cl)c1 | inactive | –
Cc1cc(=O)[nH]c(C(C)C)n1 | inactive | –
Cn1c([N+](=O)[O-])cnc1COC(N)=O | inactive | –
C=C1C2CCC(C2)C1(C)C (stereo not given) | inactive | –
NC(=O)/N=N/C(N)=O | inactive | –
CC1COc2ccccc2N1C(=O)C(Cl)Cl (stereo not given) | – | 0.434% (inactive)
CCCCC(CC)COC(=O)CCCCCCCC(=O)OCC(CC)CCCC (stereo not given) | inactive | –
Nc1c(S(=O)(=O)O)cc(Br)c2c1C(=O)c1ccccc1C2=O | inactive and 30.6 µM (active) | –
CC1(C)CC(N=C=O)CC(C)(CN=C=O)C1 (stereo not given) | inactive | –
OC[C@@H](O)[C@@H](O)[C@H](O)[C@@H](O)CO | inactive | –
